Here are results for 39 molecules from PubChem BioAssay.

The structures appear in SMILES notation. Results filed as inconclusive are left out. Activity calls are given as the source filed them.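 The calls were made as follows: active = cell viability at or below a set limit in both duplicate runs, the limit being the all-compound median minus 4 SD (cut at about 23% in these data, passing the limit was not always enough); inconclusive = no clear call, values can overlap the other calls; inactive = the rest.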

This experiment in a line: viability of HCT116 without oncogenic beta-catenin – human colon tumor cells, pilot screen (AID 823).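 Also: 0% = wells killed by 20 µM Hyamine and 100% = untreated DMSO cell wells.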 The conditions noted are these: HCT116 beta-catenin knockout viability, CellTiter-Glo, 60 h; at 10 µM; hits give low values. (In ATP-based viability assays light output follows the ATP content of the culture.)
In general, viability refers to a read-out of living cells in per cent, often relative to untreated cells. For `Cc1ccc(CNC(=O)C2CCCN(S(=O)(=O)c3cnc[nH]3)C2)cc1` (centres undefined), the viability is 109% (inactive).

For `COc1cc2c(cc1OC)C(c1ccc(C)o1)CC(=O)N2` (centres undefined), the viability was 80% (inactive).

As for `COc1ccc(S(=O)(=O)Nc2ccc(F)c(Cl)c2)cc1OC`, the viability is 86.3% (inactive).

As for `O=C(OCCN(CCOC(=O)c1ccncc1)S(=O)(=O)c1cccs1)c1ccncc1`, the viability was 102% (inactive).

Regarding `N#CCCN(Cc1cccnc1)C(=O)Nc1ccc(Cl)c(Cl)c1`, the viability was 95.3% (inactive).

Take `NC(=O)CN1C(=O)C(O)(CC(=O)c2ccccc2O)c2ccccc21` (centres undefined): the viability is 94.8% (inactive).

`CCCOc1ccc(C2C(C(=O)OC)=CN(CCOC)C=C2C(=O)OC)cc1`: the viability is 81.5% (inactive).

Turning to `C(=N\c1c(-c2ccccc2)nc2n1CCS2)/c1ccccc1`, the viability is 84.8% (inactive).

Consider `COC(=O)c1cn(NC(=O)C2CCCO2)c(=O)c2ccccc12` (centres undefined), for which the viability was 91.2% (inactive).

Turning to `CCN1CCN(C(=O)C2CC(c3ccc(F)cc3)=NO2)CC1` (centres undefined), the viability is 95.2% (inactive).

`CCOC(=O)C1CCN(Cc2ccc(OC)c(C)c2OC)CC1`: the viability is 78.3% (inactive).

With `Cn1c(NC(=O)c2ccccc2NC(=O)C(C)(C)C)nc2ccccc21`, the viability is 47.1% (inactive).

With `Cc1cccc(CN2CCC(CNC(=O)C3CCCN(S(=O)(=O)c4cnc[nH]4)C3)CC2)c1` (centres undefined), the viability is 101% (inactive).

`CC1CC(NC(=O)c2cnc3n(c2=O)CCS3)CC(C)(C)C1` (centres undefined): the viability is 99% (inactive).

Turning to `CC1CCCN(S(=O)(=O)c2coc(C(N)=O)c2)C1` (centres undefined), the viability is 108% (inactive).

`O=C(NCc1ccc2c(c1)OCO2)C1CCCN(S(=O)(=O)c2cccc3cccnc23)C1` (centres undefined): the viability is 84.9% (inactive).

On to `CC(C)(O)C#Cc1ccc(C(=O)N2CCN(C(=O)c3ccco3)CC2)cc1`, for which the viability was 92.4% (inactive).

Regarding `COC(=O)C1=C(C)Nc2nnnn2C1c1ccc(Cl)cc1Cl` (centres undefined), the viability was 98% (inactive).

With `CC(NC(=O)C1CC1)C(c1cccs1)N1CCN(c2ccccc2)CC1` (centres undefined), the viability was 92% (inactive).

As for `O=C(Nc1c(C(=O)NCc2ccco2)cnn1-c1ccccc1)c1ccc(F)cc1`, the viability is 101% (inactive).

Regarding `COc1ccc(-n2c(Cc3cccn3C)nnc2SCC(=O)Nc2cccc(Cl)c2)cc1`, the viability was 76.5% (inactive).

Take `CCOC(=O)N1CCN(C(=O)c2ccc3nc4ccsc4c(=O)n3c2)CC1`: the viability was 101% (inactive).

With `CCC(C)C(=O)Nc1nc2c(s1)C(=O)CC(C)(C)C2` (centres undefined), the viability was 107% (inactive).

As to `COc1cc2c(cc1OC)CN(C(=O)CSc1nc3[nH]ncc3c(=O)n1-c1ccccc1)CC2`, the viability was 101% (inactive).

For `CC(NC(=O)c1cc2c(=O)n(C)c3ccccc3c2n1C)c1ccc2c(c1)OCCO2` (centres undefined), the viability was 65.6% (inactive).

As for `O=C(C1CCCN1S(=O)(=O)c1cccc2cccnc12)N1CCn2c1nc1ccccc12` (centres undefined), the viability was 97.4% (inactive).

`CCn1c(SCC(=O)Nc2cc(C)ccc2C)nc2c(c1=O)SC(C)C2` (centres undefined): the viability is 93.6% (inactive).

Turning to `CCOC(=O)c1sc2nc(NC(=O)COc3ccccc3)sc2c1C`, the viability was 109% (inactive).

As for `Cc1ccc(-n2ncc3c(N4CCCC(C)C4)ncnc32)c(C)c1` (centres undefined), the viability was 80.5% (inactive).

As to `O=C(O)C1C2C=CC3(CN(C4CCCC4)C(=O)C13)O2` (centres undefined), the viability was 104% (inactive).

Consider `CCCCSc1nc2c(cnn2-c2ccc(F)cc2)c(=O)[nH]1`, for which the viability is 104% (inactive).

For the molecule `CCCCCn1c(=O)[nH]c2cc(C(=O)NCCN3CCOCC3)ccc2c1=O`, the viability is 92.5% (inactive).

Turning to `Cc1ccc(-c2cc3nc4c(c(=O)n3[nH]2)CCCC4)cc1`, the viability was 95.2% (inactive).

`CCCOC(=O)c1[nH]c2c(c1C)C(=O)CC(c1cc(OC)c(OC)c(OC)c1)C2` (centres undefined): the viability is 48.1% (inactive).

Consider `COc1cccc(-c2nc3n(n2)C(c2ccccc2Cl)C(C(N)=O)=C(C)N3)c1` (centres undefined), for which the viability is 82.8% (inactive).

As to `Cc1c(NC(=O)c2ccc(Br)o2)c(=O)n(-c2ccccc2)n1C`, the viability is 97.7% (inactive).

`COc1ccc(-c2nc(CS(=O)CC(=O)NCc3ccccn3)c(C)o2)cc1` (centres undefined): the viability is 95.9% (inactive).

Consider `CCOc1cc(C2NC(=O)NC(O)(C(F)(F)F)C2C(=O)c2ccccc2)ccc1OC` (centres undefined), for which the viability was 109% (inactive).

On to `CN(CCCNC(=O)c1cn(C)c2ccc(S(=O)(=O)N(C)C)cc2c1=O)c1ccccc1`, for which the viability is 94.8% (inactive).
